Source: PubChem BioAssay
BoNT F protease: BoNT/F light chain protease inhibitors, primary screen, biochemical, flow cytometry, MLPCN library | Botulinum neurotoxin type F light chain protease (Clostridium botulinum) | Multiplex microsphere protease cleavage assay | inhibition, % at 10 µM | actives 0.22% (n = 360,000); in the data active = inhibition above about 35%, passing the limit was not always enough; inconclusive = no clear call, values can overlap the other calls
Anthrax LF inh2: Bacillus anthracis LF protease inhibitors, primary screen, biochemical, multiplex microsphere, MLPCN library. multiplex microsphere protease cleavage assay. inhibition, % at 10 µM. actives 0.12% (n = 360,000)
SSB-PriA inh: inhibitors of Klebsiella pneumoniae PriA binding to SSB C-terminal tail, primary screen, biochemical, AlphaScreen | PriA–SSB C-terminal tail interaction (Klebsiella pneumoniae) | AlphaScreen SSBct-PriA binding, biotinylated peptide | inhibition, % at 33 µM | actives 0.6% (n = 430,000) | AID 1272365, 2023; in the data active = inhibition mostly above about 37%, no sharp cut-off; inactive = mostly below about 20%
Autofluor counter: counter-screen for toxin protease inhibitors: compound fluorescence | compound autofluorescence counterscreen, microsphere flow cytometry; stronger effect = higher value | fluorescence intensity (no concentration beside the values) | actives 3.1% (n = 360,000); in the data active = fluorescence intensity above about 16000; inconclusive = no clear call, values can overlap the other calls
BoNT A protease: BoNT/A light chain protease inhibitors, primary screen, biochemical, flow cytometry, MLPCN library; AID 588499, 2011; multiplex microsphere protease substrate cleavage; inhibition, % at 10 µM; actives 0.17% (n = 360,000)
MazF activator: activators of E. coli MazEF toxin-antitoxin RNase, primary screen, biochemical, fluorescence, uHTS | FAM/BHQ RNA-DNA oligo cleavage fluorescence, 5 h | activation, % at 20 µM | actives 0.32% (n = 350,000); in the data active = activation above about 50%
Numbers stand for hits; – = inactive; ? = inconclusive; · = no result shown; ! = a repeat was not active. An excerpt weighted towards active compounds, which were near 3.3% of everything screened. Rule as the data show it, unless noted: active = inhibition above about 30%; inconclusive = no clear call, values can overlap the other calls; inactive = below that.

SMILES | BoNT F protease | Anthrax LF inh2 | SSB-PriA inh | Autofluor counter | BoNT A protease | MazF activator
N#Cc1nc(-c2ccc(Cl)cc2)oc1N1CCCCC1 | – | – | 65 | – | – | –
CCCN(CCC)C(=S)NC(=O)c1ccc(Cl)cc1Cl | – | – | – | 21981 | – | –
O=C(c1csc2c1CCCC2)N1CCN(c2ccc(F)cc2)CC1 | – | – | – | – | – | 53
Cc1cc(C(=O)O)ccc1-c1ccc(/C=C2\NC(=O)N(Cc3ccccc3Cl)C2=O)o1 | – | – | – | – | – | –
CNS(=O)(=O)c1ccc(NC(=O)Cc2cccs2)cc1 | · | · | 45! | · | · | ·
CCOc1ccc(C(O)=C2C(=O)C(=O)N(CCCN3CCOCC3)C2c2ccc(F)cc2)cc1C (configuration not stated) | · | · | – | · | · | ·
O=C(NN=Cc1ccco1)/C(=C/c1cccc([N+](=O)[O-])c1)NC(=O)c1ccccc1 | · | · | – | · | · | ·
O=C1CCCc2c1cc(-c1ccccc1)n2-c1ccc(O)cc1 | – | – | – | – | – | –
O=C(COc1ccc(Cl)cc1)Nc1nnc(-c2ccc(Br)s2)o1 | · | · | – | · | · | ·
CCOc1ccc(S(=O)(=O)Nc2cc(-c3cn4nc(OC)ccc4n3)ccc2C)cc1 | · | · | – | · | · | ·
COc1ccc(O)c(CN2CCN(C/C=C/c3ccccc3)CC2)c1 | – | – | – | 24344 | – | –
CN1CCN(n2c3c(c(SCC(=O)Nc4ccc(F)c(Cl)c4)nc2=O)CCCC3)CC1 | · | · | – | · | · | ·
Cc1cc(NS(=O)(=O)c2ccc(CC(C)C)cc2)no1 | – | – | – | 18585 | – | –
CN(C)CCCNS(=O)(=O)c1cc(Cl)c(Cl)cc1Cl | ? | – | – | – | ? | –
COc1ccc(CC(=O)N2CCc3ccccc32)cc1 | – | – | – | – | – | –
c1ccc(Cc2nnc3sc(-c4cccnc4)nn23)cc1 | – | – | – | 16689 | – | –
COc1ccc(-n2c(=O)cc(N3CCCCCC3)[nH]c2=O)cc1 | – | – | – | – | – | –
CCn1nc(C)cc1C(=O)N1CCN(c2nc3c(C)ccc(C)c3s2)CC1 | · | · | – | · | · | ·
O=C(C1CC(c2ccc(F)cc2)=NO1)N1CCCCC1 (configuration not stated) | – | – | – | 22237 | – | –
CSc1nncn1/N=C/c1ccc2c(c1)OCO2 | – | – | · | 23493 | – | –
COCC(=O)Nc1cc(C)nn1-c1nc(C)c(C)c(=O)[nH]1 | · | · | – | · | · | ·
Cc1ccc(C(=O)OCC(=O)Nc2ccccc2)cc1NC(=O)c1ccco1 | – | – | – | 17209 | – | –
CCN(CC)Cc1cc(Nc2c3ccccc3nc3c4ccccc4n(C)c23)cc(CN(CC)CC)c1O | – | – | 51 | – | – | –
Clc1ccc(-c2nnsc2SCc2ccccc2)cc1 | – | – | – | 22947 | – | –
Cc1cnn(CCC(=O)NNC(=S)Nc2cccc(Cl)c2)c1 | – | – | – | 21961 | – | –
SMILES | BoNT F protease | Anthrax LF inh2 | SSB-PriA inh | Autofluor counter | BoNT A protease | MazF activator
O=C(NCC1CCN(S(=O)(=O)c2cccnc2)CC1)C(=O)Nc1cc(F)ccc1F | · | · | – | · | · | ·
CCN1CCCCC(=N/O)/C(=N/O)CCCC1 | 38 | – | · | – | – | –
O=C(N1CCOCC1)N1CCN(C(c2ccccc2)c2ccccc2)CC1 | – | – | – | 21654 | – | –
CCOCCn1c(=NC(=O)CCSc2ccccc2)sc2cc(Cl)ccc21 | · | · | – | · | · | ·
CC1CCN(S(=O)(=O)c2ccc(-c3nnc(SCc4cccnc4)o3)cc2)CC1 | – | – | – | 23932 | – | –
Cc1ccc(C)c(S(=O)(=O)NCc2ccncc2)c1 | – | – | – | – | – | –
O=C(CSc1nc2ccccc2n1CC(=O)N1CCCC1)Nc1nccs1 | – | – | – | 23314 | – | –
COc1ccc(-c2c3c(nc4sc(C(=O)c5ccc6c(c5)OCO6)c(N)c24)CC(C)(C)CC3=O)cc1 | · | · | – | · | · | ·
COc1ccc(-c2cc(=O)oc3c(C)c(OCc4nn[nH]n4)ccc23)cc1 | – | – | – | 23374 | ? | –
O=S(=O)(c1ccc(-c2nc3ccccc3s2)cc1)N1CCCC1 | – | – | – | – | – | –
CN1CCN(C(=O)c2ccc(-n3cccc3)cc2)CC1 | – | – | – | 20993 | ? | –
CS(=O)(=O)C1CCN(C(=O)CCC2CCCCC2)C1 (configuration not stated) | · | · | – | · | · | ·
O=C(O)c1ccc(Cl)c(S(=O)(=O)NCc2cccnc2)c1 | – | – | – | – | – | –
Cc1sc(NC(=O)c2ccco2)c(CN2CCCCC2)c1C | – | – | – | – | – | –
CC(C)n1c2ccc(Br)cc2c2nc3ccccc3nc21 | · | · | – | · | · | ·
N#Cc1c(Cl)nc(Cl)c2c1CCN(Cc1ccccc1)C2 | – | – | – | – | – | –
O=[N+]([O-])c1ccc(N/N=C/c2ccccc2)c(F)c1 | – | – | · | – | – | 234
O=C1C(=Cc2cccn2-c2ccccc2)C(=O)c2ccccc21 | – | – | – | – | – | 242
Cn1c(=O)c2c(-c3ccccc3)n(-c3cc(Cl)c([N+](=O)[O-])cc3O)cc2n(C)c1=O | – | – | · | 21612 | – | ·
O=C(N/N=C\c1cc(Br)ccc1O)c1cc(-c2ccc3ccccc3c2)n[nH]1 | · | · | – | · | · | ·
CC(NC(=O)c1ccc(C(C)(C)C)cc1)C(=O)O (configuration not stated) | – | – | – | 21690 | – | –
Cn1nc(C(=O)N2CCc3oncc3C2)ccc1=O | · | · | – | · | · | ·
O=C(CN1CCC(c2nnc(C(F)(F)F)o2)CC1)N1CCC(Cc2ccccc2)CC1 | · | · | – | · | · | ·
O=C(Nc1c(C(=O)Nc2ccc3c(c2)OCO3)oc2ccccc12)c1cccc(F)c1 | · | · | – | · | · | ·
O=C(CSc1nncc(-c2ccccc2)n1)N1CCN(c2cccc(Cl)c2)CC1 | · | · | – | · | · | ·
SMILES | BoNT F protease | Anthrax LF inh2 | SSB-PriA inh | Autofluor counter | BoNT A protease | MazF activator
O=C(O)CC(NS(=O)(=O)c1ccc(Br)cc1)c1ccco1 (configuration not stated) | – | – | – | – | – | –
O=C1OCCC1Sc1nc2sc3c(c2c(=O)[nH]1)CCC3 (configuration not stated) | · | · | – | · | · | ·
O=C(c1cc(-c2cccnc2)nc2ccccc12)N1CCC2(CC1)OCCO2 | – | – | – | 19594 | – | –
O=C(O)C(Cc1ccc(O)cc1)N1C(=O)c2c(Cl)c(Cl)c(Cl)c(Cl)c2C1=O (configuration not stated) | · | · | – | · | · | –
O=C(O)c1ncc(-c2ccccc2)cn1 | – | – | – | 17752 | – | –
COc1cc(C(=O)OCC(=O)NC2CCCC2)cc(NC(=O)c2ccco2)c1OC | – | – | – | 20665 | – | –
COCC(=O)N1N=C(c2cccc(NS(C)(=O)=O)c2)CC1c1ccc(F)cc1 (configuration not stated) | · | · | – | · | · | ·
C/C(=C\C(=O)c1ccc(Cl)cc1)Nc1ccc(N2CCOCC2)cc1 | – | – | · | 16147 | – | –
Cc1cc(C)c(C)c(OCc2nc(-c3cccnc3)no2)c1 | – | – | – | 21478 | – | –
Cc1cccc(NC(=O)COc2ccc3oc4c(c3c2)CCCC4)n1 | – | – | – | 23564 | – | –
